Bioassay records (PubChem)
HMGR II inh: inhibitors of class II HMG-CoA reductase from Enterococcus faecalis; purified E. faecalis HMGR, NADPH absorbance 340 nm kinetic; inhibition, % at 10 µM; actives 0.41% (n = 190,000);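 active = inhibition above a set limit, the median over all tested compounds plus 3 SD, cut at about 9.5% in these data; inconclusive = no clear call, values can overlap the other calls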;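 note: enzyme runs in reverse so mevalonate oxidation gives rising NADPH absorbance; 0% = complete reaction with DMSO and 100% = background rate lacking mevalonate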
MLLE-PAM2 inh: inhibitors of microRNA-mediated deadenylation, human PABP1 MLLE binding | AID 588489 | actives 0.36% (n = 360,000) | inhibition, % at 20 µM | P11940 | GST-MLLE / FITC-PAM2 fluorescence polarization; in the data active = inhibition above about 35%, passing the limit was not always enough;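 note: plate controls were DMSO wells with GST-MLLE for no effect and wells lacking GST-MLLE protein for full effect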
Target sequence (P11940 whole entry, looked up): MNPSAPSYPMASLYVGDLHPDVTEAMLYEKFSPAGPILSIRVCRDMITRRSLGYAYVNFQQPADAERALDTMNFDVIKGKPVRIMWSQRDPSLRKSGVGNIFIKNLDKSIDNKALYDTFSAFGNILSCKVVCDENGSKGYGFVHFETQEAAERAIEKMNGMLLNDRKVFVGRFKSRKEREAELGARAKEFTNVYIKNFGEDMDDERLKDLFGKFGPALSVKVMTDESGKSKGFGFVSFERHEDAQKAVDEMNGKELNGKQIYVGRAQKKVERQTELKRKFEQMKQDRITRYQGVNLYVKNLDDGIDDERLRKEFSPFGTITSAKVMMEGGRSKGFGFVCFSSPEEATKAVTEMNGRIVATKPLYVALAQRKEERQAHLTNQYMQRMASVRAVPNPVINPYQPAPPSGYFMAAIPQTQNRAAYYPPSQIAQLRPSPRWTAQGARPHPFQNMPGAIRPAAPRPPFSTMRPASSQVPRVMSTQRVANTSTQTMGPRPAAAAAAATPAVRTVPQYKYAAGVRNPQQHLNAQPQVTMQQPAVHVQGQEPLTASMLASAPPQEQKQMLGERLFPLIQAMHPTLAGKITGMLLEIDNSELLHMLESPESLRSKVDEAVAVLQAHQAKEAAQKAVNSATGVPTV
eIF4H FP inh: inhibitors of RNA binding by human eIF4H; Q15056; eIF4H fluorescence polarization binding assay; inhibition, % at 35 µM; actives 0.94% (n = 290,000); AID 2012;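 note: calls also rest on retests at 20 µM and on dose response follow-up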
PHOSPHO1 block: PHOSPHO1 (human) inhibition | recombinant PHOSPHO1, absorbance phosphatase assay | inhibition, % at 13.3 µM | actives 1.1% (n = 290,000); in the data active = inhibition above about 60%
PABP polyA inh: PABP-poly(A) binding inhibition; PABP-poly(A) RNA binding, fluorescence polarization; calls only at 35 µM; actives 1% (n = 290,000);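 note: calls also rest on retests at 20 µM and on dose response follow-up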
The depositor's hits bear a star; i = inactive; ? = inconclusive; · = no result shown; + = active, no number. Only some compounds are listed: those with a hit (about 2.4% of all), similar ones and a draw of the others. Unless noted, the rule behind the calls is not given here.

SMILES	HMGR II inh	MLLE-PAM2 inh	eIF4H FP inh	PHOSPHO1 block	PABP polyA inh
Cc1ccc2nc(N3CCN(c4ccccc4F)CC3)c(C=O)c(=O)n2c1	3	17	58	41	+
Cc1ccc(N2NC(=O)/C(=C/c3ccc(-c4ccc(Cl)c(C(=O)O)c4)o3)C2=O)cc1C	0	-11	1	12	i
Cc1cc(F)ccc1NCC(=O)Nc1ccccc1Br	-6	-2	12	9	i
CC[n+]1ccc2cc(OC)c(OC)cc2c1Cc1ccc(OC)c(OC)c1	-9	-13	6	2	+
c1cc[n+](CCC[n+]2ccccc2)cc1	·	-120	·	22	·
O=C(O)Cn1nnc(-c2cccs2)n1	-4	7	-3	22	i
O=C(Nc1ccccc1F)Oc1cccc(OC(=O)Nc2ccccc2F)c1	·	-2	10	16	i
CCN1CCN(CCC(=O)Nc2ccc3c(c2)OCO3)CC1	16*	0	-5	26	i
CCOC(=O)CSc1nc(C2CC2)nc2ccccc12	-2	36*	-4	23	i
Cc1ccc(OCC(=O)Nc2nnc(S(=O)(=O)N3CCCCC3)s2)cc1	·	-58	83*	22	+
CC1CN=C(NC(=O)c2cccc([N+](=O)[O-])c2)S1 (stereo not given)	·	42*	9	50	i
Cc1ccc(NC(=O)c2ccc3nc[nH]c3c2)nc1	·	5	57	-1	i
Cc1ccc2[nH]c(=O)c(C(c3nnnn3CC3CCCO3)N3CCc4ccccc4C3)cc2c1 (stereo not given)	7	78*	-3	-46	i
Cc1ccc(C)c(-n2c(-c3cccnc3)n[nH]c2=S)c1	-5	-18	-2	13	i
NC(N)=N/N=C/c1ccc(OS(=O)(=O)c2ccccc2)cc1	-1	-14	+	32	i
CC(=O)N1C(=O)/C(=C2\SC(=S)N(NS(=O)(=O)c3ccc(C)cc3)C2=O)c2ccccc21	-4	29	2	-82	i
COc1ccc(-c2n[nH]c(=S)n2C2CCCCC2)cc1	-10	17	4	100*	i
Cn1cccc1Cc1nnc(SCC(=O)NCc2ccccc2)n1-c1ccc(F)cc1	-6	-31	-1	11	i
CC(NC(=O)COC(=O)CCN1C(=O)C2CC=CCC2C1=O)c1ccc(Br)cc1 (stereo not given)	·	-17	·	·	·
c1cc2c3c(cccc3c1)C(N1CCOCC1)=N2	·	33	58	20	+
O=C(CCc1nnc2ccc(NCc3ccco3)nn12)Nc1ccccn1	·	14	88*	33	i
COc1ccc(OCCc2nnc(N)s2)cc1	-1	-70	4	62*	i
CC(=O)c1c(C)[nH]c(=S)c(C#N)c1-c1ccc(Cl)cc1	·	12	-7	32	i
Cc1ccc2c3c(cccc13)-c1ccccc1C2=O	1	48*	90*	-15	+
Cc1cc(-c2n[nH]c(=S)n2-c2ccccc2)nn1C	-7	9	11	-15	i
SMILES	HMGR II inh	MLLE-PAM2 inh	eIF4H FP inh	PHOSPHO1 block	PABP polyA inh
Nc1cc(=O)[nH]c(SCC(=O)NNC(=O)Cc2ccccc2)n1	-6	5	-7	36	i
FC(F)(F)c1nc(SCc2ccccc2)n[nH]1	·	15	·	·	·
CC1(C)CC(=O)C=C(c2n[nH]nc2C2CC2)C1	·	-13	·	·	·
CCOC(=O)C1=C(O)/C(=C/N(C)C)N=C1C	-3	19	89*	9	+
O=C(CCN1CCN(c2ccccc2)CC1)N/N=C/c1ccc(O)c(O)c1O	-5	19	95	-5	+
CCC(C)(C)n1nnnc1C(c1ccc(O)c(OC)c1)N1CCN(c2nc3ccccc3s2)CC1 (stereo not given)	-4	19	2	68*	i
COc1ccc(OCc2cc(C(=O)N(C)C3CCOC3)no2)c(Cl)c1 (stereo not given)	·	7	-1	27	i
CNC(=O)c1cccc(NC(=O)CCCNC(=O)c2ccc(Cl)cc2)c1	·	-43	2	48	i
COc1ccc(CC(=O)NCC2CCCN(Cc3cccc(SC)c3)C2)cc1 (stereo not given)	·	5	-15	61*	i
O=C1/C(=C/c2ccc(Cl)cc2)SC(=S)N1CCC(=O)N1CCCCC1CCO (stereo not given)	·	19	-4	-1	i
O=C(NC1CC1)c1cc(-c2ccco2)nc2ccccc12	·	-7	98*	-6	+
CCCOc1ccc(N2C(=O)CC(N(CCc3ccc(OC)cc3)C(=O)/C=C/C(=O)O)C2=O)cc1 (stereo not given)	-2	9	-3	37	i
COc1ccc(OC)c(/C=N/NC(=O)CCc2ccc(O)c(O)c2)c1	-2	6	21*	-34	+
CC1OC2CC(=O)OC2C2=C1C(=O)c1c(O)cccc1C2=O (stereo not given)	·	34	·	·	·
O=C(C[n+]1cccc(CNC(=O)c2ccc(OC(F)F)cc2)c1)Nc1ccc(F)cc1	-6	-8	1	-10	i
COc1ccc(CNC(=O)COC(=O)CC2CCCC2)cc1	0	-7	8	9	i
Cc1c(N2C(=O)c3ccc(Br)cc3C2=O)c(=O)n(-c2ccccc2)n1C	-8	-5	-8	34	i
Cc1cc(C(F)(F)F)n(-c2nc(C(=O)O)cs2)n1	6	-9	1.5*	-4	+
CC(=O)Nc1ccc(NC(=O)COC(=O)c2c3c(nc4ccccc24)CCN(Cc2ccccc2)C3)cc1	-9	-11	2	-12	i
Cc1cc(Cl)ccc1-n1c(-c2cccnc2)n[nH]c1=S	·	-18	-4	78*	i
C[C@H](CO)N1C[C@H](C)[C@@H](CN(C)Cc2ccccc2C(=O)O)OCc2cnnn2CCCC1=O	·	-4	·	·	·
Cc1cc(C)n2nc(SC(C)C(=O)NCc3ccco3)nc2n1 (stereo not given)	-1	-1	-12	64*	i
Clc1ccc(-c2nc3ncccn3c2Nc2ccc3c(c2)OCO3)cc1	-5	-2	61*	-116	+
Cc1c(Br)cc(C(=O)O)c(C)c1C	-8	3	6	-31	i
O=C1c2ccccc2C(=O)N1Cc1ccc2c(c1)OCO2	1	-5	-7	-10	i
SMILES	HMGR II inh	MLLE-PAM2 inh	eIF4H FP inh	PHOSPHO1 block	PABP polyA inh
COc1nc(-c2ccccc2)cc(-c2ccccc2)n1	-9	-13	+	11	+
O=C(c1nc2n(n1)C(c1ccc(Cl)cc1)C=C(c1ccccc1)N2)N1CCOCC1 (stereo not given)	2	60	66*	17	+
CCOC(=O)c1cnc(-n2[nH]c(C)cc2=O)[nH]c1=O	-2	-5	100*	38	+
COc1ccc(CNc2nc(S(=O)(=O)c3ccccc3)c(Cl)s2)cc1OC	-8	-15	54*	4	+
NNC(=O)C1CC1c1ccc(Cl)cc1 (stereo not given)	19*	9	-1	16	i
Cc1cc(C)c(S(=O)(=O)N2CCN(CCN3C(=O)c4cccc5cccc(c45)C3=O)CC2)cc1[N+](=O)[O-]	-8	·	9	-7	i
O=C(CN1CCCCC1)c1c[nH]c2ccccc12	·	-18	1	10	i
CCCCNC(=O)C1(C)CCCCN1C(=O)c1ccc(C#N)cc1 (stereo not given)	·	0	·	·	·
C=CCn1c(-c2cccc3ccccc23)n[nH]c1=S	-3	-5	-14	95*	i
